Source: the supplement of paper PMC7411054
Structures can show the parent of a compound that is named as a salt.

Legend:
Assay in all cases: lowest phenotypically active concentration; higher = less potent
Settings in all cases: treatment time: 24 h
A549-ACTB-RAB5A = system: A549-ACTB-RAB5A
Procedure, shortened: (§1)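 Four wells per concentration (0.3, 1, 3 or 9 µM) were treated for 24 h in each of fifteen gene-edited reporter lines from A549, HepG2 and WPMY1 cells, then imaged live. After normalising live-cell features to solvent control wells, deviation was defined as ≥3 of 4 wells lying past the 95th percentile of control Euclidean distances. Reproducibility was defined as a median replicate Pearson correlation above the 95th percentile of non-replicates. Both had to hold for phenotypic activity.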

A549-CANX-COX4 = system: A549-CANX-COX4
Procedure, shortened: as §1

A549-TP53BP1-CLTA = system: A549-TP53BP1-CLTA
Procedure, shortened: as §1

A549-TUBA1B-RELA = system: A549-TUBA1B-RELA
Procedure, shortened: as §1

HepG2-CANX-COX4 = system: HepG2-CANX-COX4
Procedure, shortened: as §1

HepG2-TP53BP1-CLTA = system: HepG2-TP53BP1-CLTA
Procedure, shortened: as §1

HepG2-TUBA1B-RELA = system: HepG2-TUBA1B-RELA
Procedure, shortened: as §1

WPMY1-ACTB-RAB5A = system: WPMY1-ACTB-RAB5A
Procedure, shortened: as §1

WPMY1-CANX-COX4 = system: WPMY1-CANX-COX4
Procedure, shortened: as §1

WPMY1-TUBA1B-RELA = system: WPMY1-TUBA1B-RELA
Procedure, shortened: as §1

Measured: lowest phenotypically active concentration

CCCCCC[C@H]1C(=O)O[C@H](C)[C@H](NC(=O)c2cccc(NC=O)c2O)C(=O)O[C@@H](C)[C@@H]1OC(=O)CC(C)C [antimycin a]
≤ 0.3 µM: all assays above

COc1ccc(CCN2CCC(Nc3nc4ccccc4n3Cc3ccc(F)cc3)CC2)cc1 [astemizole]
1 µM: A549-ACTB-RAB5A | A549-TUBA1B-RELA | HepG2-TUBA1B-RELA
9 µM: A549-CANX-COX4
3 µM: all other assays above

C=C1[C@@H](O)C2C=CC[C@H](C)C(=O)[C@](C)(O)C=C[C@@H](OC(C)=O)[C@]23C(=O)N[C@H](Cc2ccccc2)[C@@H]3[C@@H]1C (stereo partly specified) [Cytochalasin D]
≤ 0.3 µM: all assays above

CC(C)(O)[C@H]1O[C@H]2CC[C@@]3(C)[C@@](O)(CC[C@H]4Cc5c([nH]c6ccccc56)[C@@]43C)C2=CC1=O [paxilline]
9 µM: A549-ACTB-RAB5A | HepG2-TP53BP1-CLTA

N#CC(C#N)=NNc1cccc(Cl)c1
3 µM: WPMY1-TUBA1B-RELA
9 µM: all other assays above

COc1ccc2c(c[n+](C)c3c4cc5c(cc4ccc23)OCO5)c1OC [Chelerythrine chloride]
9 µM: A549-TP53BP1-CLTA | HepG2-TP53BP1-CLTA
3 µM: A549-ACTB-RAB5A

COc1ccc2c(c1)/C(=C/c1c[nH]cn1)C(=O)N2
3 µM: WPMY1-ACTB-RAB5A
1 µM: all other assays above

CC(C)(C)c1cc(C=C(C#N)C#N)cc(C(C)(C)C)c1O [Malonoben]
3 µM: A549-TP53BP1-CLTA
1 µM: all other assays above

COc1cc2c(c(OC)c1OC)-c1ccc(O)c(=O)cc1[C@@H](N)CC2 [Trimethylcolchicinic acid]
9 µM: A549-ACTB-RAB5A | A549-CANX-COX4 | A549-TP53BP1-CLTA | A549-TUBA1B-RELA | HepG2-CANX-COX4 | HepG2-TUBA1B-RELA

Cc1c(C(=O)Nc2cccc(C(F)(F)F)c2)cc(-c2ccccc2)n1CCCN1CCOCC1
9 µM: A549-ACTB-RAB5A

CC(C)[C@@]1(NC(=O)[C@@H]2C[C@@H]3c4cccc5[nH]cc(c45)C[C@H]3N(C)C2)O[C@@]2(O)[C@@H]3CCCN3C(=O)[C@H](Cc3ccccc3)N2C1=O [Dihydroergocristine mesylate]
3 µM: HepG2-TUBA1B-RELA
9 µM: all other assays above

CC[C@@H]1C=CC=CC[C@H](C)[C@@H](O)[C@](C)(O)C(=O)[C@H](C)[C@@H](O)[C@H](C)C(=O)[C@H](C)[C@@H](O)[C@H](C)C=CC(=O)O[C@H]2[C@@H](C)[C@@H](CC1)O[C@@]1(CC[C@@H](C)[C@@H](C[C@H](C)O)O1)[C@@H]2C [Oligomycin A]
1 µM: WPMY1-CANX-COX4
not listed: WPMY1-ACTB-RAB5A | WPMY1-TUBA1B-RELA
≤ 0.3 µM: all other assays above

C[C@H]1O[C@@H](O[C@H]2[C@@H](O)C[C@H](O[C@H]3[C@@H](O)C[C@H](O[C@H]4CC[C@@]5(C)[C@H](CC[C@@H]6[C@@H]5CC[C@]5(C)[C@@H](C7=CC(=O)OC7)[C@@H](O)C[C@]65O)C4)O[C@@H]3C)O[C@@H]2C)C[C@H](O)[C@@H]1O [Gitoxin]
≤ 0.3 µM: all assays above

CN1CCC2=C[C@H](O)[C@H]3OC(=O)c4cc5c(cc4[C@H]3[C@@H]21)OCO5 [Hippeastrine hydrobromide]
9 µM: A549-ACTB-RAB5A | HepG2-CANX-COX4

CC[C@]12C=CCN3CC[C@]4(C(=C(C(=O)OC)C1)Nc1ccccc14)[C@@H]32 [Tabersonine dichlorhydrate]
not listed: A549-TP53BP1-CLTA
9 µM: all other assays above

Cc1sc2c(c1C)C(c1ccc(Cl)cc1)=N[C@@H](CC(=O)OC(C)(C)C)c1nnc(C)n1-2
1 µM: WPMY1-TUBA1B-RELA
≤ 0.3 µM: all other assays above
